According to PubChem BioAssay (NCATS):
Records with an inconclusive call do not appear. Entries that show only a call come without a potency. Activity calls are given as the source filed them. Calls follow the shape of the full dose curve.

Experiment: Primary qHTS for Vero E6 cytotoxicity: counterscreen for inhibitors of SARS-S pseudo-typed particle cell entry (AID 1479150)
Details: cell viability; series mostly up to 57.1 µM

SMILES	Potency
CCCCOC(=O)c1ccc(N)cc1	inactive
CCCCC(CC)COC(=O)c1ccccc1O (stereo not drawn)	inactive
CCOc1cc(CC(=O)N[C@@H](CC(C)C)c2ccccc2N2CCCCC2)ccc1C(=O)O	inactive
CN(C)C(=O)COC(=O)Cc1ccc(OC(=O)c2ccc(N=C(N)N)cc2)cc1	inactive
C[C@](O)(CS(=O)(=O)c1ccc(F)cc1)C(=O)Nc1ccc(C#N)c(C(F)(F)F)c1	inactive
CC(=O)NC[C@H]1CN(c2ccc(N3CCOCC3)c(F)c2)C(=O)O1	inactive
COC(=O)c1cc(Cl)ccc1NS(=O)(=O)C(F)(F)F	inactive
c1ccc2sc(SSc3nc4ccccc4s3)nc2c1	inactive
CC(C)COC(=O)c1ccc(N)cc1	inactive
CCOC(=O)Oc1ccc(CCNC(=O)[C@H](CCSC)NC(C)=O)cc1OC(=O)OCC	inactive
CC(=O)Nc1ccc(C(=O)O)cc1	inactive
O=P(O)(O)C(O)(Cn1ccnc1)P(=O)(O)O	inactive
CC(=O)N=c1sc(S(N)(=O)=O)nn1C	inactive
CCCCCCCCCCCCCCCC(=O)OC(C)C	inactive
CCCC(=O)O[C@]1(C(=O)CO)CC[C@H]2[C@@H]3CCC4=CC(=O)CC[C@]4(C)[C@H]3[C@@H](O)C[C@@]21C	inactive
CCCC(=O)O[C@]1(C(=O)COC(=O)CC)CC[C@H]2[C@@H]3CCC4=CC(=O)CC[C@]4(C)[C@H]3[C@@H](O)C[C@@]21C	inactive
Nc1nc(Cl)nc2c1ncn2[C@@H]1O[C@H](CO)[C@@H](O)[C@@H]1F	inactive
CCCc1nc(C(C)(C)O)c(C(=O)OCc2oc(=O)oc2C)n1Cc1ccc(-c2ccccc2-c2nn[nH]n2)cc1	inactive
Cc1ccc(C(=O)C(=O)O)cc1C	inactive

SMILES	Potency
Nc1nc2[nH]cc(CCc3ccc(C(=O)N[C@@H](CCC(=O)O)C(=O)O)cc3)c2c(=O)[nH]1	inactive
O=C(COCCOCCOCC(=O)Nc1c(I)cc(I)c(C(=O)O)c1I)Nc1c(I)cc(I)c(C(=O)O)c1I	inactive
CC(C)(C)NCC(O)COc1cccc2c1C[C@H](O)[C@H](O)C2 (stereo partly drawn)	inactive
CN[C@@H]1[C@H](O)[C@H](NC)[C@H]2O[C@@]3(O)C(=O)C[C@@H](C)O[C@H]3O[C@@H]2[C@H]1O	inactive
C#CCN[C@@H]1CCc2ccccc21	inactive
CO[C@@H]1[C@@H](OC(N)=O)[C@@H](O)[C@H](Oc2ccc3c(O)c(NC(=O)c4ccc(O)c(CC=C(C)C)c4)c(=O)oc3c2C)OC1(C)C	inactive
C/C(=N\O)[C@@H](C)NCC(C)(C)CN[C@H](C)/C(C)=N/O	inactive
CC(=O)CC(c1ccc([N+](=O)[O-])cc1)c1c(O)c2ccccc2oc1=O (stereo not drawn)	inactive
C[N+](C)(C)CCOC(N)=O	inactive
CCn1cc(C(=O)O)c(=O)c2cc(F)c(N3CCNC(C)C3)c(F)c21 (stereo not drawn)	inactive
CC[N+](C)(CC)CCOC(=O)C1c2ccccc2Oc2ccccc21	inactive
C/C(=C(\CCO)SS/C(CCO)=C(\C)N(C=O)Cc1cnc(C)nc1N)N(C=O)Cc1cnc(C)nc1N	inactive
CN1[C@@H]2CC(OC(=O)[C@H](CO)c3ccccc3)C[C@H]1[C@@H]1O[C@@H]12 (stereo partly drawn)	inactive
O=C(O)Cc1cccc2ccccc12	inactive
CCC(=O)c1c(O)cc(O)cc1O	inactive
Nc1ccc(S(=O)(=O)c2ccc(N)cc2)cc1	inactive
NCCCCCC(=O)O	inactive
Nc1ncnc2nc[nH]c12	inactive
O=c1oc2ccccc2c(O)c1Cc1c(O)c2ccccc2oc1=O	inactive
